Among the data in ChEMBL document CHEMBL3988442, “University of Dundee, Small-Polar-MMV Screening Library” (2021) are Percent Effect values, retold here.

Molecules are shown by their SMILES. For some of these results: Entries with a potency or affinity are not part of this list.

Holding throughout (parameters): scale not given: direction of the effect not stated beside the values
For assay [1], the target named is Protein translocase subunit SecA (Escherichia coli (strain K12)) (UniProt P10408). In words: Assay to Identify E. coli SecA ATPase Inhibitors. It counts as functional. The settings on record: 30 µM.
Assay [2] addresses T1, Ubiquitin-activating enzyme e1, putative (Leishmania donovani (strain BPK282A1)) (UniProt E9BSI1).
T1 sequence (whole entry): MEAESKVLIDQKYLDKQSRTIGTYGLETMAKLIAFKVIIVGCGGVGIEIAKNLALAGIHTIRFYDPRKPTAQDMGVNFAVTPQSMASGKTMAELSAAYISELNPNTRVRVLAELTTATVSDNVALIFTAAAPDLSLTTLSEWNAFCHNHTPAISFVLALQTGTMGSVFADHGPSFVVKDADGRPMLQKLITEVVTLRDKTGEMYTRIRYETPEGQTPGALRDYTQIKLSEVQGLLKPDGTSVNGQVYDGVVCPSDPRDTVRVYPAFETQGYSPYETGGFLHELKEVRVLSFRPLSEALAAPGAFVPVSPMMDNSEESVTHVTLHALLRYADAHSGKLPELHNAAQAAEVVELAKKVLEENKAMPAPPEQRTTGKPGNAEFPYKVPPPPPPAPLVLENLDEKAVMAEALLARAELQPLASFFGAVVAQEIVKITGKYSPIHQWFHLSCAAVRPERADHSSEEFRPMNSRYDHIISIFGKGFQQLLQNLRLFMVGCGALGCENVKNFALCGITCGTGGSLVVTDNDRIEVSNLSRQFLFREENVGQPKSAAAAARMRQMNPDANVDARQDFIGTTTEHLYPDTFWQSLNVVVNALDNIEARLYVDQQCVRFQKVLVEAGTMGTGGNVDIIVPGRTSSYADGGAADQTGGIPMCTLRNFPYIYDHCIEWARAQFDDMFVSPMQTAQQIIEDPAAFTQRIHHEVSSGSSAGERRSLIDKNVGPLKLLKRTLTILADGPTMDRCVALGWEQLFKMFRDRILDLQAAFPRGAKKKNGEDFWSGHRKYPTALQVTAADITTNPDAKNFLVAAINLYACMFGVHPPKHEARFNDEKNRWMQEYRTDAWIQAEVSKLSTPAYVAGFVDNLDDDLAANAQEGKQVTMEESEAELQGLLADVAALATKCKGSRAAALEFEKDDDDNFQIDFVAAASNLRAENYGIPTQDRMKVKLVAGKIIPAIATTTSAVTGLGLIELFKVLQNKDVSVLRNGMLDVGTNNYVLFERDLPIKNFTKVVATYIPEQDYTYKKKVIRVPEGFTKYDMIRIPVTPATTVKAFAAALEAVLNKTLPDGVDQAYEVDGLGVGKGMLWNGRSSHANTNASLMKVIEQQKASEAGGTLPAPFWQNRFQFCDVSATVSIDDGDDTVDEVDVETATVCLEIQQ
In words: Leishmania donovani Ubiquitin Activating Enzyme (LdE1). It counts as functional. The settings on record: 30 µM.

For assay [3], the target named is AMP-activated protein kinase, AMPK (Homo sapiens) (UniProt P54646+O43741+P54619+Q9UGJ0+Q9Y478+Q13131+Q9UGI9). In words: AMP-dependent Kinase enzyme assay. An in vitro enzyme assay that detects ADP turnover that is directly proportional to AMPK activity. This uses naive AMPK that is activated during the assay with MK-8722. The format is functional. The settings on record: 30 µM.

Assay [4] concerns the target Sialic acid-binding Ig-like lectin 9 (Homo sapiens) (UniProt Q9Y336). In words: Hs-Siglec9 ALPHAscreen SOP 20170721. The settings on record: 10 µM. On the technique in general: In Alpha technology, singlet oxygen from a donor bead excites a nearby acceptor bead.
The test system of another assay is Trypanosoma cruzi. In words: Trypanosoma cruzi phosphomannomutase and mannose-1-phosphate guanylyltransferase assay. The format is functional. The settings on record: 10 µM.
In assay [5] the target is T2, Arginase-2, mitochondrial (Homo sapiens) (UniProt P78540).
T2 sequence (whole entry): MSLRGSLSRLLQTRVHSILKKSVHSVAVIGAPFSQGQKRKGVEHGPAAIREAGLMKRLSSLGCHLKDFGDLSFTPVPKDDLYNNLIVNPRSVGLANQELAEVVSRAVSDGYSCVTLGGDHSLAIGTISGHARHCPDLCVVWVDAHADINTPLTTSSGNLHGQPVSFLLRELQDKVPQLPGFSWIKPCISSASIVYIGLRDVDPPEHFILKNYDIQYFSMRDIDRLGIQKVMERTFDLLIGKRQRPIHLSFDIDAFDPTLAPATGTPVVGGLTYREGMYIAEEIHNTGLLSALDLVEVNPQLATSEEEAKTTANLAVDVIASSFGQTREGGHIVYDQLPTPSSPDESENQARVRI
In words: in vitro enzyme assay to detect the production of urea directly proportional to the activity of Arginase II. Also: in the data most compounds retested in dose-response had high values. It counts as functional. The settings on record: 33.3 µM.

Assay [6] addresses T3, Proteasome subunit beta (Trypanosoma cruzi) (UniProt O96673).
T3 sequence (whole entry): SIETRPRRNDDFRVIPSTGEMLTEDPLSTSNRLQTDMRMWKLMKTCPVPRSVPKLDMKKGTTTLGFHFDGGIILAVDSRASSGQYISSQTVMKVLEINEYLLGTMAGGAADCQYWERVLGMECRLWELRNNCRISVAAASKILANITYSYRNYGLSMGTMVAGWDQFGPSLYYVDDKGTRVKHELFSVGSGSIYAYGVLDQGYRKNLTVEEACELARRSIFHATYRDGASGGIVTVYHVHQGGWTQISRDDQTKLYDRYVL
In words: Trypanosoma cruzi proteasome chymotrypsin-like activity (TcProtChymo) assay. Also: in the data most compounds retested in dose-response had high values. The format is functional. The settings on record: 9.37 µM.

The next assay is filed under the species Homo sapiens. Nature of the assay: To identify inhibition of the IFN signalling (Jak-Stat) pathway via expression of an eGFP reporter gene under the control of an IFN-stimulated response element (ISRE) containing MxA promoter. The format is functional. The settings on record: 30 µM.
In assay [7] the target is T4, Tyrosyl-tRNA synthetase, putative (Trypanosoma cruzi (strain CL Brener)) (UniProt Q4DSP6).
T4 sequence (whole entry): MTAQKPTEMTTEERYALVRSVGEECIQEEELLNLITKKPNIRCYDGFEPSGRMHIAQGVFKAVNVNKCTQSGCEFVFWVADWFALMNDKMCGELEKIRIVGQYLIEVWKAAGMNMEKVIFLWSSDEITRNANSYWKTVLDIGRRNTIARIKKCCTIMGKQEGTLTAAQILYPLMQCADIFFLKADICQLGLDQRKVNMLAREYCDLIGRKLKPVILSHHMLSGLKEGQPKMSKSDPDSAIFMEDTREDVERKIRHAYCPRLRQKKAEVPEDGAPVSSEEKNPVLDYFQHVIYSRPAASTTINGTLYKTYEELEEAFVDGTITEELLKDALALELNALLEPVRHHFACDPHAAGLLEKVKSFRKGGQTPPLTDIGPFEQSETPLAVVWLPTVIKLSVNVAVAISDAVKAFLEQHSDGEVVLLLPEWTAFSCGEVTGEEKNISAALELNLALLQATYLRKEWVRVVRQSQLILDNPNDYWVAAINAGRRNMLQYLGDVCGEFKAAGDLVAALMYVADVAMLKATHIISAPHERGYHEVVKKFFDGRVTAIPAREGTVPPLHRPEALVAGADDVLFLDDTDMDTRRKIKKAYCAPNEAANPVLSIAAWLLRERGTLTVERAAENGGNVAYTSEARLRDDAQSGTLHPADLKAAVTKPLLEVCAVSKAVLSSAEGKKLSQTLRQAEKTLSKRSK
Nature of the assay: Trypanosoma cruzi tyrosyl tRNA synthetase (TcYRS) _High Tyrosine SOP. Also: in the data most compounds retested in dose-response had high values. The settings on record: 30 µM. It counts as functional.

In assay [8] the target is T4, Tyrosyl-tRNA synthetase, putative (Trypanosoma cruzi (strain CL Brener)). In words: Trypanosoma cruzi tyrosyl tRNA synthetase (TcYRS) SOP. The settings on record: 30 µM. The format is functional.
Assay [9] concerns the target Chromo domain-containing protein 1 (Saccharomyces cerevisiae (strain ATCC 204508 / S288c) (Baker's yeast)) (UniProt P32657). In words: ScCHD-1 Enzyme Inhibition Assay. Also: in the data most compounds retested in dose-response had high values. The format is functional. The settings on record: 30 µM.

Sequence of Chromo domain-containing protein 1 (Saccharomyces cerevisiae (strain ATCC 204508 / S288c) (Baker's yeast)) (P32657 whole entry, the tested form may be a part): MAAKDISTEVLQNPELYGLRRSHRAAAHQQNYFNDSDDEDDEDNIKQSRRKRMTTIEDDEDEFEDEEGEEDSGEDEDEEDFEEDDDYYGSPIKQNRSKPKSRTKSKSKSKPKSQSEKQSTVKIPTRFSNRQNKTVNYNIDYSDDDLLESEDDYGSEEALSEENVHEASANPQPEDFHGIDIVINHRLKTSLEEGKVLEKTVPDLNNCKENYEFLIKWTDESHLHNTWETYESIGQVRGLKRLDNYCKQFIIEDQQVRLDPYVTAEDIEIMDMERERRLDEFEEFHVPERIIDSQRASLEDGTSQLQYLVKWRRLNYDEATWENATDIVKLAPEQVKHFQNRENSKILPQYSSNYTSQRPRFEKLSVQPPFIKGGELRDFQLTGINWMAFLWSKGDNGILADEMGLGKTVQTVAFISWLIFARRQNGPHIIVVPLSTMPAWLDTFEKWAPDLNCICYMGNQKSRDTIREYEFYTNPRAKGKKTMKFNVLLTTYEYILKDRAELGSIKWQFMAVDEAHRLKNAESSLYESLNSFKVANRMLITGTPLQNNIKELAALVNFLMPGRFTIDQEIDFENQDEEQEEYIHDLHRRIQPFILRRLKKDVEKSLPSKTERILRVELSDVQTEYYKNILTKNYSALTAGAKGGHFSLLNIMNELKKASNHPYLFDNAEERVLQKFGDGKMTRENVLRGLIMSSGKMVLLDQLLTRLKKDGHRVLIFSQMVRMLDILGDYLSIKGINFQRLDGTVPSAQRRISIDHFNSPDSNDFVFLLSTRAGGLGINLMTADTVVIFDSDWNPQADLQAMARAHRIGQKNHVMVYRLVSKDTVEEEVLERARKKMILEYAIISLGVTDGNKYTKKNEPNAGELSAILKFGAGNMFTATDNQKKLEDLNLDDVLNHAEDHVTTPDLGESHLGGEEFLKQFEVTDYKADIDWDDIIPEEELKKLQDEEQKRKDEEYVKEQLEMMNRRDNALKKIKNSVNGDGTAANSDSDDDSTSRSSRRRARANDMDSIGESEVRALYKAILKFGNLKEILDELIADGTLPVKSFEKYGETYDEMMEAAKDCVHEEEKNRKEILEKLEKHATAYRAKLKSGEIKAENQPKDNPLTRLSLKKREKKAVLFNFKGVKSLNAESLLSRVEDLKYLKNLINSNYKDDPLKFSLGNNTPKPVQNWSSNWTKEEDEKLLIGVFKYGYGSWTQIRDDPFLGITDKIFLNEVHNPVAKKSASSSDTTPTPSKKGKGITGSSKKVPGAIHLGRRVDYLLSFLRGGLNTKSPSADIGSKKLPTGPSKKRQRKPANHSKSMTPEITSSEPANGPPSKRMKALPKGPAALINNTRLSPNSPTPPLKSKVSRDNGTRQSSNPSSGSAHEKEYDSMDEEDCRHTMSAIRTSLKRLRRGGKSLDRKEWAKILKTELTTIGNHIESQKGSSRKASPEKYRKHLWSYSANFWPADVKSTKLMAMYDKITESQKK
Sequence of Sialic acid-binding Ig-like lectin 9 (Homo sapiens) (Q9Y336 whole entry): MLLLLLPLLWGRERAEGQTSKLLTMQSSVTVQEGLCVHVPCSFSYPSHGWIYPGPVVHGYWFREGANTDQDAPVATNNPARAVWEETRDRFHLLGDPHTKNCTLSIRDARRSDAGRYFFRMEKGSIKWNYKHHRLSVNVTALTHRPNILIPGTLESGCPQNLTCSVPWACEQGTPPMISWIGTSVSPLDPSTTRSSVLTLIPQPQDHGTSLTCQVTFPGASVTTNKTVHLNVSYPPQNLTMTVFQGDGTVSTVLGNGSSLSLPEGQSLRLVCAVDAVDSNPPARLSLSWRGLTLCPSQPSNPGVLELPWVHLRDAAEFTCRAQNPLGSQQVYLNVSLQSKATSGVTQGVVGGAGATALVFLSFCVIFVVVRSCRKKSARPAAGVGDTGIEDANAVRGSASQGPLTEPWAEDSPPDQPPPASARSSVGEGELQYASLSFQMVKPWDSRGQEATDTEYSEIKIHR
Sequence of Protein translocase subunit SecA (Escherichia coli (strain K12)) (P10408 whole entry): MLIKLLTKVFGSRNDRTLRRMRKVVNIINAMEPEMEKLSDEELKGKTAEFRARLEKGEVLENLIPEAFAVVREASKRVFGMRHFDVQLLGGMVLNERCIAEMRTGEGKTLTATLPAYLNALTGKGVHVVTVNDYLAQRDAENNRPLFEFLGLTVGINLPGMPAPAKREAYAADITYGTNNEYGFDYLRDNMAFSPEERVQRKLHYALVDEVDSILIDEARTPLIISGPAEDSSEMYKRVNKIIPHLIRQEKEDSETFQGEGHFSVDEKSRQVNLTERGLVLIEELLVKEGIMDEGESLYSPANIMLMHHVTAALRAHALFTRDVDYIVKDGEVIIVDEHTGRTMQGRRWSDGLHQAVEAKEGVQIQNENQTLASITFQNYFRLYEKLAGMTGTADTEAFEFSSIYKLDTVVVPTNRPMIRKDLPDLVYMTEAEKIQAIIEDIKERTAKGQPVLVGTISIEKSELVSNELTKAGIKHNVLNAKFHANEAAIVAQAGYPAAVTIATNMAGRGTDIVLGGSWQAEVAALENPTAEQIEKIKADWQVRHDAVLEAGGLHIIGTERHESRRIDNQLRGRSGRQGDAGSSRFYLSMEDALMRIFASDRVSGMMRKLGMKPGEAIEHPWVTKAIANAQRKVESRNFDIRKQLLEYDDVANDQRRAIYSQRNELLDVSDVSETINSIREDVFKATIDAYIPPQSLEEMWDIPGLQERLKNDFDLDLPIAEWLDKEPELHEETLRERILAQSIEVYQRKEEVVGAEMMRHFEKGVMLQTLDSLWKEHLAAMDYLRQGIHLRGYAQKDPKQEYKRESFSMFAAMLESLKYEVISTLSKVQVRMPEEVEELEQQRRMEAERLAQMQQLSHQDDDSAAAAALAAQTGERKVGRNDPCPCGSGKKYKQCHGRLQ

Turning to `CCn1cnnc1C1CCN(C(=O)C(OC)c2ccccc2)CC1` (stereo not drawn), the Percent Effect was -2.02% in assay [1]; 18.2% in assay [2]; 6.32% in assay [3]; -9.96% in assay [4]; 5.58% in the assay with Trypanosoma cruzi; -1.05% in assay [5]. In addition, the Percent Effect in [6] was 17.9%; in the assay filed under Homo sapiens it was -11%; in assay [7], 8.57%; in assay [8], 18.8%; in assay [9], -17.7%.

In the case of `CC(=O)N1CCCN(Cc2csc(-c3ncccn3)n2)CC1`, the Percent Effect in assay [1] is -0.976%; in [2] it was 13.2%; in assay [3], -3.37%; in assay [4] it was -1%; in the assay with Trypanosoma cruzi it was -3.02%; in assay [5], 3.55%. For the same molecule, the Percent Effect is 20.4% in assay [6]; 12% in the assay filed under Homo sapiens; 6.38% in [7]; 18.2% in [8]; -3.23% in assay [9].

Take `CCC1CN(CCC(=O)N(C)C)CCN1CCOC` (stereo not drawn): the Percent Effect in [1] is -1.46%; in assay [2], 16.2%; in [3] it was -11.9%; in assay [4], 3.32%; in the assay with Trypanosoma cruzi, 2.74%; in assay [5], -0.401%. The Percent Effect in [6] is 5.04%; in the assay listed under Homo sapiens it was -13.9%; in [7], 8.37%; in assay [8], 25.9%; in assay [9], -3.8%.

For `Cc1cnc(C(=O)N(CCN(C)C)Cc2ccc(Cl)cc2)cn1`, the Percent Effect in assay [1] was -0.752%; in [2], 20.8%; in assay [3], 5.67%; in assay [4] it was 9.21%; in the assay with Trypanosoma cruzi it was 4.37%; in assay [5], 9.71%. The Percent Effect in assay [6] is 15.3%; in the assay filed under Homo sapiens, -3.66%; in assay [7] it was 4.21%; in assay [8], 10.3%; in assay [9], -4.76%.

For `O=C(NCCNc1ccccn1)N1CCSCC1`, the Percent Effect in assay [1] is -7.13%; in [2], 5.41%; in assay [3], 23.3%; in assay [4], -0.67%; in the assay with Trypanosoma cruzi, -4.43%; in assay [5] it was 0.802%. In addition, the Percent Effect in assay [6] was 6.67%; in the assay listed under Homo sapiens, 5.29%; in assay [7] it was 1.48%; in assay [8] it was 1.24%; in [9], -1.12%.

On to `CCn1ccnc1CN1CCCN(C(=O)c2sccc2C#N)CC1`, for which the Percent Effect was -2.7% in assay [1]; -2.53% in assay [2]; 1.18% in [3]; 1.09% in [4]; 0.472% with Trypanosoma cruzi; 1.52% in assay [5]. In addition, the Percent Effect was -4.01% in assay [6]; -12.1% in the assay listed under Homo sapiens; 6.4% in assay [7]; 8.86% in assay [8]; 0.721% in assay [9].

`O=C1NCC[C@]12CN(Cc1ccoc1)C[C@H]2c1ccccc1`: the Percent Effect in assay [1] was 4.22%; in assay [2], 15.6%; in assay [3], 11.9%; in [4] it was -15.6%; with Trypanosoma cruzi, -8.38%; in assay [5], 1.94%. Moreover, the Percent Effect in assay [6] is 13.8%; in the assay filed under Homo sapiens, 11%; in assay [7], 4.23%; in [8], 6.41%; in assay [9], -8.29%.

In the case of `O=C1O[C@@H]2CN(Cc3ccccc3)C[C@@H]2N1CCCN1CCOCC1`, the Percent Effect in [1] is -6.39%; in assay [2] it was 2.67%; in [3], -0.894%; in assay [4], 2%; in the assay on Trypanosoma cruzi, -3.8%; in assay [5], -0.521%. In addition, the Percent Effect in [6] is 15.2%; in the assay listed under Homo sapiens, 20%; in [7], 4.92%; in assay [8], 11.1%; in assay [9], -5.71%.
